According to PubChem BioAssay AID1159580 (chemical genetic matrix, 2015):
“And” between values parts separate entries of the source, which are not always exact repeats. Equal entries are not always repeated. The whole screen tested about 5,500 compounds, of which about 2,000 (36%) were called active. About 18% were inconclusive and are not listed. No stated cut-off is given here; in the data, active means normalized growth mostly below about 0.91 (no sharp cut-off); inconclusive means no clear call, values can overlap the other calls; inactive means mostly above about 0.92. The list shows a part of the results.

Assay: chemical genetic growth profiling, strain panel (AID 1159580);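 further: tested at 20 µM; growth read once vehicle control cultures reached saturation at 30 °C; 1 = growth at the plate median or of vehicle wells; lower values mean less growth of the strain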
Conditions: S. cerevisiae deletion strains, growth OD

Measured: normalized growth

C[C@]12C=CC(=O)C=C1CCC1C3C[C@@H](O)[C@](O)(C(=O)CO)[C@@]3(C)C[C@H](O)[C@@]12F (some centres undefined)
inactive: locus YAL021C, strain ccr4, hits give low values 0.932 | locus YAL026C, strain drs2, hits give low values 0.992 | locus YAL030W, strain snc1, hits give low values 0.996 | locus YBL061C, strain skt5, hits give low values 0.984 | locus YBR009C, strain hhf1, hits give low values 0.999 | locus YBR021W, strain FUR4, hits give low values 1.02 | locus YBR023C, strain chs3, hits give low values 0.961 | locus YBR171W, strain sec66, hits give low values 0.976 | locus YBR229C, strain ROT2, hits give low values 1.01 | locus YBR231C, strain swc5, hits give low values 1.01 | locus YBR279W, strain paf1, hits give low values 0.973 | locus YCL011C, strain gbp2, hits give low values 0.974 | locus YCL016C, strain dcc1, hits give low values 0.958 | locus YCL029C, strain bik1, hits give low values 0.98 | locus YCL061C, strain MRC1, hits give low values 0.996 | locus YCL069W, strain vba3, hits give low values 0.983 | locus YCR088W, strain abp1, hits give low values 0.985 | locus YDL005C, strain med2, hits give low values 0.997 | locus YDL035C, strain GPR1, hits give low values 1.02 | locus YDL040C, strain nat1, hits give low values 0.992 | locus YDL074C, strain BRE1, hits give low values 1.04 | locus YDL101C, strain DUN1, hits give low values 1.02 | locus YDL134C, strain PPH21, hits give low values 1 | locus YDL185W, strain tfp1, hits give low values 0.973 | locus YDL192W, strain arf1, hits give low values 0.984 | locus YDR001C, strain nth1, hits give low values 0.983 | locus YDR069C, strain doa4, hits give low values 0.954 | locus YDR101C, strain arx1, hits give low values 0.971 | locus YDR137W, strain rgp1, hits give low values 0.965 | locus YDR150W, strain NUM1, hits give low values 1.02 | locus YDR159W, strain sac3, hits give low values 0.975 | locus YDR162C, strain NBP2, hits give low values 1 | locus YDR195W, strain ref2 0.991 | locus YDR297W, strain sur2, hits give low values 0.994 | locus YDR318W, strain mcm21, hits give low values 0.985 | locus YDR334W, strain swr1, hits give low values 0.976 | locus YDR335W, strain msn5, hits give low values 0.984 | locus YDR388W, hits give low values 0.982 | locus YDR392W, strain spt3, hits give low values 0.896 | locus YDR502C, strain sam2, hits give low values 0.981 | locus YEL003W, strain gim4, hits give low values 1 | locus YEL037C, strain rad23, hits give low values 0.987 | locus YEL061C, strain CIN8 (second series), hits give low values 0.991 | locus YEL061C, strain CIN8, hits give low values 1.01 | locus YER015W, strain faa2, hits give low values 0.999 | locus YER016W, strain bim1, hits give low values 0.942 | locus YER110C, hits give low values 0.979 | locus YER111C, strain swi4, hits give low values 0.975 | locus YER155C, strain BEM2 (second series), hits give low values 0.989 | locus YER155C, strain BEM2, hits give low values 1.01 | locus YER167W, strain BCK2, hits give low values 1 | locus YFR010W, strain ubp6, hits give low values 1 | locus YGL078C, strain dbp3, hits give low values 0.981 | locus YGL086W, strain mad1, hits give low values 0.996 | locus YGL167C, strain pmr1, hits give low values 0.992 | locus YGL173C, strain kem1, hits give low values 0.98 | locus YGL227W, strain vid30, hits give low values 0.962 | locus YGL240W, strain doc1, hits give low values 0.991 | locus YGL248W, strain PDE1, hits give low values 1.02 | locus YGL253W, strain hxk2, hits give low values 0.98 | locus YGR135W, strain pre9, hits give low values 0.99 | locus YGR229C, strain SMI1, hits give low values 1.01 | locus YGR252W, strain gcn5, hits give low values 1.01 | locus YHR013C, strain ard1, hits give low values 0.952 | locus YHR027C, strain rpn1, hits give low values 0.998 | locus YHR030C, strain SLT2, hits give low values 1.01 and 0.984 | locus YHR079C, strain IRE1 (second series), hits give low values 0.973 | locus YHR079C, strain IRE1, hits give low values 0.991 | locus YHR094C, strain hxt1, hits give low values 0.984 | locus YHR129C, strain ARP1, hits give low values 1.02 | locus YHR142W, strain chs7, hits give low values 0.956 | locus YHR200W, strain rpn10, hits give low values 0.988 | locus YIL066C, strain RNR3, hits give low values 1.01 | locus YIL073C, strain SPO22, hits give low values 0.984 | locus YIL125W, strain kgd1, hits give low values 0.989 | locus YIR030C, strain dcg1, hits give low values 0.98 | locus YJL092W, strain hpr5, hits give low values 0.99 | locus YJL095W, strain BCK1 (second series), hits give low values 0.995 | locus YJL095W, strain BCK1, hits give low values 1.03 and 0.985 | locus YJL115W, strain asf1, hits give low values 0.971 | locus YJL129C, strain trk1, hits give low values 0.948 | locus YJL134W, strain LCB3, hits give low values 1.01 | locus YJL154C, strain vps35, hits give low values 0.967 | locus YJL164C, strain tpk1, hits give low values 1.01 | locus YJL166W, strain qcr8, hits give low values 1.01 | locus YJL168C, strain set2, hits give low values 0.989 | locus YJL187C, strain SWE1 (second series), hits give low values 1.01 | locus YJL187C, strain SWE1, hits give low values 0.982 | locus YJR043C, strain POL32, hits give low values 1.02
